The record followed here is PubChem BioAssay (NCATS).

Where “and” joins values, the source holds several entries; their conditions need not be identical. Identical values can stand only once. Records with an inconclusive call do not appear. A structure can be active in one record and inactive in another. Calls of active or inactive are those of the source. Unless noted, calls follow the shape of the dose curve; as a rule, active = well fitted curve in the direction sought with a large enough effect; inconclusive = small, poorly fitted or top-dose-only effect, or another doubt; inactive = no such curve, though single readings can be large; an effect the other way counts as inactive or inconclusive.

A short description of assay [1]: Cytometric Cell-Based qHTS for Inhibitors of the mTORC1 Signaling Pathway in MEF (Tsc2-/-, p53-/-) Cells (AID 2660).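 Also: percent of cells above a phospho-rpS6 to PI ratio cutoff in each well; series mostly up to about 38 µM.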 The method in brief:
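Tsc2-/-, p53-/- MEFs (empty vector) exposed to compound 24 h at 37 C, fixed, stained with Alexa-488 anti-phospho-rpS6 Ser235/236 and propidium iodide. Acumen laser scanning; phospho-S6/PI ratio thresholded against 7.5 nM rapamycin, reported as % positive cells.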
A general note: Quantitative high-throughput screening tests each substance at several concentrations.

Assay [2] can be described thus: High Content Imaging Cell-Based qHTS for Inhibitors of the mTORC1 Signaling Pathway in MEF (Tsc2-/-, p53-/-) Cells (AID 2666).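 Also: percent of cells scored positive for phospho-rpS6 Ser235/236 immunostaining by imaging.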 An outline of the steps:
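Phospho-rpS6 (Ser235/236) immunofluorescence, normalized and scored as % positive cells using rapamycin and DMSO controls, was read in empty-vector Tsc2-/-, p53-/- MEFs after 24 h compound exposure at 37 C; propidium iodide counted cells.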

Assay [3] is described as follows: High Content Imaging Cell-Based qHTS for Inhibitors of the mTORC1 Signaling Pathway in MEF Cells (AID 2667).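 Also: Tsc2-/- p53-/- MEFs stably re-expressing wild-type Tsc2 exposed 24 h; series mostly up to about 38 µM.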 The method in brief:
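WT MEFs (Tsc2-/-, p53-/- re-expressing Tsc2), in DMEM + 10% FBS, were treated with compound for 24 h at 37 C. Cells were then fixed and stained for phospho-rpS6 Ser235/236 with propidium iodide as cell count. Values are % positive cells, with thresholds set against rapamycin-treated cells.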

The nature of assay [4]: Validation screen for small molecules that induce DNA re-replication in MCF 10A normal breast cells (AID 463097). Also: nearly all actives have a fitted effect of over 60% in size. Also: potency is read from the fitted curve at half-maximal effect. The method in brief: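 DNA re-replication was detected as a rise in nuclei with elevated Hoechst fluorescence after a 48 hr compound exposure of MCF 10A cells at 37 C.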
For assay [5], the target named is DNA polymerase III PolC-type (Bacillus subtilis (strain 168)) (UniProt P13267). Nature of the assay: qHTS Validation Assay for the Inhibitors of DNA Replication in Gram-Positive Bacteria (AID 485295). Also: potency is read from the fitted curve at half-maximal effect. An outline of the steps: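 Primed replication of single-stranded M13Gori by a four-protein B. subtilis holoenzyme is measured at room temperature. Double-stranded product is quantified by PicoGreen fluorescence after an EDTA stop; inhibition is scaled between DMSO and EDTA controls.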

Assay [6] addresses Tumor susceptibility gene 101 protein (Homo sapiens) (UniProt Q99816). Nature of the assay: qHTS Validation Assay for Iinhibitors of HIV-1 Budding by Blocking the Interaction of PTAP/TSG101 (AID 485342; calls by dose curve). The method in brief: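 Fluorescence anisotropy measured PTAP-Tsg101 interaction. Final concentrations were 10 uM protein domain and 50 nM labeled peptide, equilibrated 20 min at room temperature.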

Assay [7] addresses Beta-2 adrenergic receptor (Homo sapiens) (UniProt P07550). The assay can be described thus: qHTS validation assay of beta-arrestin-biased ligands of beta2-adrenergic receptor (AID 485366). An outline of the steps:
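Tango cells expressing recombinant beta2-AR and beta-arrestin with tTA-driven luciferase, in DMEM with 1% FBS. Compounds were titrated up to 46 microM for 18 hr at 37 degrees C. Luminescence was read 15 min after substrate; curves were fitted and class-assigned.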

The nature of assay [8]: Quantitative high throughput screen for delayed death inhibitors of the malarial parasite plastid, 96 hour incubation (AID 488745). Also: nearly all actives have a fitted effect of over 70% in size. Also: potency is read from the fitted curve at half-maximal effect. The method in brief:
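Growth of reporter-bearing P. falciparum in red cells is measured after 96 h with compound, covering two erythrocytic cycles. Luminescence from the integrated luciferase serves as the growth signal.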

A short description of assay [9]: Quantitative high throughput screen for delayed death inhibitors of the malarial parasite plastid, 48 hour incubation (AID 488752). Also: nearly all actives have a fitted effect of over 65% in size. Also: potency is read from the fitted curve at half-maximal effect. An outline of the steps: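 One parasite generation (48 h, 37 C, 5% CO2) of luciferase-reporter P. falciparum in erythrocytes is run with test compound; decreased luminescence indicates inhibited growth.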
The target of assay [10] is Thioredoxin reductase 1, cytoplasmic (Rattus norvegicus) (UniProt O89049). The assay can be described thus: qHTS Assay for Substrates of Mammalian Selenoprotein Thioredoxin Reductase 1 (TrxR1) (AID 488772).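 Also: NADPH fluorescence in the first read after selenite addition and not the 8 min delta; series mostly up to about 57 µM; a drop in NADPH fluorescence below the no-compound background marks a TrxR1 substrate.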 An outline of the steps:
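Quantitative HTS in Tris-HCl buffer at pH 7.5 with EDTA and Tween-20, using rat TrxR1, 400 uM NADPH and 400 uM selenite (final). A fall in initial NADPH fluorescence relative to background marked substrate behaviour.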

Assay [11] addresses Flap endonuclease 1 (Homo sapiens) (UniProt P39748). The assay can be described thus: qHTS Validation Assay for the Inhibitors of Human Flap endonuclease 1 (FEN1) (AID 488816). The method in brief: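 Human FEN1 (10 nM) preincubated 15 min at room temperature with compounds, then flap DNA substrate added at 50 nM final. Fluorescence read at 0 and 15 min; concentration-response fitted with four-parameter Hill equation.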

The target in assay [12] is Chromobox protein homolog 1 (Homo sapiens) (UniProt P83916). The assay can be described thus: qHTS Validation Assay for Inhibitors of HP1-beta Chromodomain Interactions with Methylated Histone Tails (AID 488953). Also: nearly all actives have a fitted effect of over 50% in size. Also: potency is read from the fitted curve at half-maximal effect. The method in brief: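 Measured as loss of AlphaScreen luminescence from streptavidin donor and nickel acceptor beads (10 ug/mL final) bridging HP1-beta and biotin-H3(1-18)K9me3, each 50 nM. Compounds met the preassembled complex for 30 min at RT.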

The target of assay [13] is Methanococcus maripaludis chaperonin (MmCpn) (UniProt Q6LX38). The assay can be described thus: High-Throughput Screening for Modulators of Cytosolic Chaperonin Activity: MmCpn Primary Screen (AID 488978).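 Also: 50 nM MmCpn enzyme hydrolysing 30 µM ATP at 37 °C.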 The method in brief: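 Measures ATPase turnover of the M. maripaludis chaperonin (50 nM final) against 30 uM ATP over 10 min at 37C, with compound added 5 min beforehand at room temperature. ADP is quantified by HTRF immunodetection.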

The target of assay [14] is M-phase phosphoprotein 8 (Homo sapiens) (UniProt Q99549). The assay can be described thus: qHTS Validation Assay for Inhibitors for MPP8 Chromodomain Interactions with Methylated Histone Tails (AID 488949). Also: nearly all actives have a fitted effect of over 55% in size. Also: potency is read from the fitted curve at half-maximal effect. The method in brief:
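Disruption of the preformed MPP8–trimethyl-H3K9 peptide complex (both 50 nM, 30 min, RT) is measured after 30 min compound exposure, using AlphaScreen proximity beads; aurintricarboxylic acid titration serves as plate control.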

Assay [15] concerns the target Ubiquitin carboxyl-terminal hydrolase 2 (Homo sapiens) (UniProt O75604). The assay can be described thus: qHTS Validation Assay for Inhibitors of Ubiquitin-specific Protease USP2a Using CHOP2 as the Reporter (AID 463106). An outline of the steps:
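USP2 core (10 nM final) was preincubated with compound 30 min at RT in pH 8.0 Tris/CaCl2/beta-ME/CHAPS buffer. Ub-CHOP2 and reporter substrate (25 nM final each) were then added, with fluorescence (Ex 485/Em 531) read after 60 min. Data were normalized to NEM full inhibition and fitted to concentration-response curves.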

Assay [16] is described as follows: qHTS Validation Assay to Find Inhibitors of Chronic Active B-Cell Receptor Signaling (AID 485345; active = well fitted curve in the direction sought with a large enough effect in the main read-out, with a control signal flat, not every such curve was filed as active). An outline of the steps: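 TMD8 ABC-DLBCL cells stably carrying doxycycline-inducible IkappaBalpha–green luciferase fusion plus unfused red luciferase; compounds 46 uM to 3 nM, 4 h at 37C with doxycycline. Corrected green/red luminescence ratio normalized to 10 uM MG-132 and basal cell wells; curves fitted.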

The target of assay [17] is ATP-dependent 6-phosphofructokinase (Trypanosoma brucei brucei) (UniProt O15648). The assay can be described thus: qHTS Validation Assay to Find Inhibitors of T. brucei phosphofructokinase (AID 485368). The method in brief:
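Activity was read as ADP production by luminescence (ADP-Glo) after 45 min at room temperature. The enzyme was 1.25nM PFK in 0.1M TEA pH 8.0 with 0.5 mM F6P, 0.1mM ATP and 5 mM MgCl2. Compounds were titrated up to 57 uM and % activity normalized to no-enzyme and full-enzyme controls.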

Assay [18] deals with Thioredoxin reductase 1, cytoplasmic (Rattus norvegicus) (UniProt O89049). Nature of the assay: qHTS Assay for Inhibitors of Mammalian Selenoprotein Thioredoxin Reductase 1 (TrxR1) (AID 488773).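 Also: drop in NADPH fluorescence over an 8 min run after selenite addition; series mostly up to about 57 µM; nearly all actives have a fitted effect of over 40% in size.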 The conditions noted are these: Potency: inhibition. The method in brief:
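Steps: enzyme (90 nM) plus NADPH (400 uM final), 5 min at ~22 deg C; compound added, 15 min; selenite (400 uM final) added; fluorescence followed for 8 min. Concentration-response curves derived from the normalized delta values.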

A short description of assay [19]: Cytometry Cell-Based qHTS for Inhibitors of the mTORC1 Signaling Pathway in MEF cells (AID 2668).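 Also: Tsc2-/- p53-/- mouse embryonic fibroblasts stably re-expressing wild-type Tsc2; percent cells positive for phospho-rpS6 Ser235/236 relative to propidium iodide stain; series mostly up to about 38 µM.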 The method in brief: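 Pathway inhibition in WT Tsc2-rescued Tsc2-/-, p53-/- MEFs is measured as the Alexa-488 phospho-rpS6 to propidium iodide intensity ratio after 24 hrs of compound at 37 degree Celsius. PI-stained cell number gives viability.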

Sequence of Thioredoxin reductase 1, cytoplasmic (Rattus norvegicus) (O89049 whole entry, looked up): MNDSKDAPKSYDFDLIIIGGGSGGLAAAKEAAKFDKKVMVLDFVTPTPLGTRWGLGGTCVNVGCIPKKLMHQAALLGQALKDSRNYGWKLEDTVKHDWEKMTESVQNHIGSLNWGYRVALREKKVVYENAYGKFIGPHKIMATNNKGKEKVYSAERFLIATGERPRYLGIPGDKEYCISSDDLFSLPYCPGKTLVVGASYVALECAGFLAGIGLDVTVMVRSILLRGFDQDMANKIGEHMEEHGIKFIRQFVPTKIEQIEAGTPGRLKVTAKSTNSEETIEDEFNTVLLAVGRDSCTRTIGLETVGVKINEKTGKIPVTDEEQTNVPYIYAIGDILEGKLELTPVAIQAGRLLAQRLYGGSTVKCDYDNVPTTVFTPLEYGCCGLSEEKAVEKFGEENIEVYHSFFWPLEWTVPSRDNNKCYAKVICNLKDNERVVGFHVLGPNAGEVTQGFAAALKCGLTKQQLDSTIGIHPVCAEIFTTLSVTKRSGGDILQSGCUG
Sequence of Methanococcus maripaludis chaperonin (MmCpn) (Q6LX38 1-543): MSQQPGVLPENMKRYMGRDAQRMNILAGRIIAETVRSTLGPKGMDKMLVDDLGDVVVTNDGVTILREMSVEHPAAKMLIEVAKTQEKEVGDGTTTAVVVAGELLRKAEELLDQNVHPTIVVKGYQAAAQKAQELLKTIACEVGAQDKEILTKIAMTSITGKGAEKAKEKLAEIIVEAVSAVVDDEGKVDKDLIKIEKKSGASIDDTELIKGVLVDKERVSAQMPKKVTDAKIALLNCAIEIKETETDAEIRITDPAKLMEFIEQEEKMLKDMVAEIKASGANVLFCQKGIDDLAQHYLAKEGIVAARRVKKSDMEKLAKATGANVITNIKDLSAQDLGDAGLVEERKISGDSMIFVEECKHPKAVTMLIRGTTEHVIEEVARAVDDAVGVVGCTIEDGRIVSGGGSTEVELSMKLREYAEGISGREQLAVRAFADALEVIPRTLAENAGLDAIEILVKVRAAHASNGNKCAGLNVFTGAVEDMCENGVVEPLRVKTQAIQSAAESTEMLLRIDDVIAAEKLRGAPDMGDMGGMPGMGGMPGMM
Sequence of Tumor susceptibility gene 101 protein (Homo sapiens) (Q99816 whole entry, looked up, the tested form may be a part): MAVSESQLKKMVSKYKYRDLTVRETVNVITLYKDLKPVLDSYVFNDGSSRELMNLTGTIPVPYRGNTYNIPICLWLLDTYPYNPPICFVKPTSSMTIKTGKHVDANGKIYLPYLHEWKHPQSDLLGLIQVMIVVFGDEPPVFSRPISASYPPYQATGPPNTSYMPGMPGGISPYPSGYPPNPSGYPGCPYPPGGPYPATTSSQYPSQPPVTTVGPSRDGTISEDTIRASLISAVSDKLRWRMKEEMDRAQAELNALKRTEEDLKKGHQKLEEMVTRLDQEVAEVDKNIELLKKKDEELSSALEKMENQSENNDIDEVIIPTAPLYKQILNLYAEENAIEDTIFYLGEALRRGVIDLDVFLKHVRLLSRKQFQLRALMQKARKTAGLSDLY
Sequence of Chromobox protein homolog 1 (Homo sapiens) (P83916 whole entry, looked up): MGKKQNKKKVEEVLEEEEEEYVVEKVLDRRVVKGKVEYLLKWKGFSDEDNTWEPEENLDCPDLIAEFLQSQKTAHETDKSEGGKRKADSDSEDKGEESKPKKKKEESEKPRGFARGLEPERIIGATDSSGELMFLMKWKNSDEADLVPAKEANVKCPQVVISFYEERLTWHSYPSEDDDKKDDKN
Sequence of Flap endonuclease 1 (Homo sapiens) (P39748 whole entry, looked up): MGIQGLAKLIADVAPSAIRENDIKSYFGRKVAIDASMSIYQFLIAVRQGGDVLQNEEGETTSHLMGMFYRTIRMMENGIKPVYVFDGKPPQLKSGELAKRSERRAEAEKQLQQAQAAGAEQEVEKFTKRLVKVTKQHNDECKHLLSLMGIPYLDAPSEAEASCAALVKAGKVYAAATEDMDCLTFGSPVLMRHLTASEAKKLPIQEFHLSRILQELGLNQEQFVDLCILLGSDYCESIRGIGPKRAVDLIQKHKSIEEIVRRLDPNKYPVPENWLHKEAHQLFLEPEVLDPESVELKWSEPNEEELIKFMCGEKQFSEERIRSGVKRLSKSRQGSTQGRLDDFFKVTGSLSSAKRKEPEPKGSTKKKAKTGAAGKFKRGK
Sequence of ATP-dependent 6-phosphofructokinase (Trypanosoma brucei brucei) (O15648 whole entry, looked up): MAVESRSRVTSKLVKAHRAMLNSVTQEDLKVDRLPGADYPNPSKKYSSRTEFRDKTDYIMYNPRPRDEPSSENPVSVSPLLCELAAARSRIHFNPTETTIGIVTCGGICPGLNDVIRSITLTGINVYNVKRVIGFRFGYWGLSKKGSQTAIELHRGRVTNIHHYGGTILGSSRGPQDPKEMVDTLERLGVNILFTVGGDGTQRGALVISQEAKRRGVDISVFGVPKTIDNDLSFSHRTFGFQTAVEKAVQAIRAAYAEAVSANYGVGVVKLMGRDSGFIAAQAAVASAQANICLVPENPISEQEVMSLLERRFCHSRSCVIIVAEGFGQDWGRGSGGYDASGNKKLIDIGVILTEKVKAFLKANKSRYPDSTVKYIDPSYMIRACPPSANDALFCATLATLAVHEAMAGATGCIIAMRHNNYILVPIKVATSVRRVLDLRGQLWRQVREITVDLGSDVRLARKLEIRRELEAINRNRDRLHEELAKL
Sequence of Beta-2 adrenergic receptor (Homo sapiens) (P07550 whole entry, looked up): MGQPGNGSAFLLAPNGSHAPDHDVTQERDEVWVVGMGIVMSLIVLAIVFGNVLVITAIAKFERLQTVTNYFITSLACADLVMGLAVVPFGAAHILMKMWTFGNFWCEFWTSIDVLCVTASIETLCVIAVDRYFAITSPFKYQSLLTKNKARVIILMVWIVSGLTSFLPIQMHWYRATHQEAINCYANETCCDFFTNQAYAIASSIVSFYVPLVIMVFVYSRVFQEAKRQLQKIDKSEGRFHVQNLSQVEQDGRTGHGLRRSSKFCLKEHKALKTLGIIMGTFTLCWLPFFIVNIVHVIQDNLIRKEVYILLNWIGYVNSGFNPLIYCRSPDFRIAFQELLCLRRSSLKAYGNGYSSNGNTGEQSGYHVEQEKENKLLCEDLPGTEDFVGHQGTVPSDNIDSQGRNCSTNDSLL
Sequence of M-phase phosphoprotein 8 (Homo sapiens) (Q99549 whole entry, looked up): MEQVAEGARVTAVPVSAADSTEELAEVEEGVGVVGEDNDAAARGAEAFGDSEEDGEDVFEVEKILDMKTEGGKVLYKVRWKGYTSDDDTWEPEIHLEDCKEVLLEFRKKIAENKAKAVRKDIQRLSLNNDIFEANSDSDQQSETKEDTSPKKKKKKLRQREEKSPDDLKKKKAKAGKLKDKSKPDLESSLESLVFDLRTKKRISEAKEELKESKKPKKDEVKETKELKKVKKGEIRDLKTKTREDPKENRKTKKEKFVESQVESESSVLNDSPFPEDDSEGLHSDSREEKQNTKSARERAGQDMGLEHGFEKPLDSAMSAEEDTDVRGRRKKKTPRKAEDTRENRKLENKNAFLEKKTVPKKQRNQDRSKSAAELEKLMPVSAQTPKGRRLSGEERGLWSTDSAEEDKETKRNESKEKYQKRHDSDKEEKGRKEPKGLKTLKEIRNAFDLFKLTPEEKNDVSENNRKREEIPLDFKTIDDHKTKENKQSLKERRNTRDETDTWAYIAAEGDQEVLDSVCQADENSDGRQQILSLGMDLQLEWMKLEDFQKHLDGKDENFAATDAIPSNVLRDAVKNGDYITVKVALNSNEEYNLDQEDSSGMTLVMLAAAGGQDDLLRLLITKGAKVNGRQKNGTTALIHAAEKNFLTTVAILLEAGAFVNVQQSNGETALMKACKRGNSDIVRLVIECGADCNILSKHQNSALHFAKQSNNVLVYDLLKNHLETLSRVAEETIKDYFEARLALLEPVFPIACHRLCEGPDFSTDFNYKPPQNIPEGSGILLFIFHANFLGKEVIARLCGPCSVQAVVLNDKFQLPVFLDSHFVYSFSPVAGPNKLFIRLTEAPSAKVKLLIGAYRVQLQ
Sequence of Ubiquitin carboxyl-terminal hydrolase 2 (Homo sapiens) (O75604 whole entry, looked up): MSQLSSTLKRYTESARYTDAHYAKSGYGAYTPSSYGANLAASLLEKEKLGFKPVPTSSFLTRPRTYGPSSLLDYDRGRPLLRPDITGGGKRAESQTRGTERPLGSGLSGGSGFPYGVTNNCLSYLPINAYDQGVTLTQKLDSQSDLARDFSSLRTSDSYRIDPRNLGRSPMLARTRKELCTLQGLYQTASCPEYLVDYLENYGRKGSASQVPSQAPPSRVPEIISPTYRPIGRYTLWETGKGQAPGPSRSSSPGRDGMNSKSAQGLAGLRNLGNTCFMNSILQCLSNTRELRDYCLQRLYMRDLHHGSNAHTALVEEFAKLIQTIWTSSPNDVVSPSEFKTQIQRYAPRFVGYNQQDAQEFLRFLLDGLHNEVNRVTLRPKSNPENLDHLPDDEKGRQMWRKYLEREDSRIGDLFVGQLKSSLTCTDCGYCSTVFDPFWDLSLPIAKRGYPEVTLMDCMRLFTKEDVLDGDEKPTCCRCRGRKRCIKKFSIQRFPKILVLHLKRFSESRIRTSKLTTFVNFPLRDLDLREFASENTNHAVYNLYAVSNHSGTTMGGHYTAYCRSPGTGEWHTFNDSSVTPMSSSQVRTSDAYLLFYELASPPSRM

`C/C(=C\c1ccc(C(=O)O)cc1)c1ccc2c(c1)C(C)(C)CCC2(C)C`: the call in assay [1], in [6], in [7], in assay [10] and in assay [13] was inactive. Further, the Potency result in assay [2], in assay [3], in assay [5], in assay [8], in assay [9] and in assay [11] was “inactive” throughout. Also, the Potency result in [12] is “inactive”. Also, the Potency in assay [4] is 11.2 µM (active).

As for `O=C1Nc2ccc(I)cc2/C1=C/c1cc(Br)c(O)c(Br)c1`, the outcome in assay [1], in assay [6], in assay [7], in [10] and in [13] was inactive. The Potency result in assay [2], in assay [3] and in [9] was “inactive” throughout. Besides, the Potency is 21.2 µM (active) in assay [5]; 14.1 µM (active) and 9.47 µM (active) in assay [14]; 11.2 µM (active) in assay [12].

For the compound `CCCCCCN(CCCCCC)C(=O)Cc1c(-c2ccc(F)cc2)[nH]c2ccccc12`, the outcome in [1], in [6], in assay [16], in assay [7], in [10] and in assay [13] was inactive. The Potency result in [2], in assay [3], in [4], in assay [15], in [5] and in [17] was “inactive” in each case. The Potency result in [18], in assay [11], in assay [14] and in [12] was “inactive” in each case. The Potency in assay [8] was 3.7 µM (active); in assay [9] it was 5.22 µM (active).

For `CC[C@@H]1Cc2cc(O)ccc2C2=C1c1ccc(O)cc1C[C@H]2CC`, the result in assay [1], in assay [6], in [7] and in assay [13] was inactive. Besides, the Potency entry in assay [2], in [3], in assay [15], in assay [5], in [17] and in assay [8] was “inactive” each time. Moreover, the Potency result in assay [18] and in assay [11] was “inactive” in each case. In addition, the Potency in [9] is 13.1 µM (active); in assay [14], 35.5 µM (active) and inactive.

Regarding `C[C@H]1CC2C3CCC4=CC(=O)C=C[C@]4(C)[C@@]3(Cl)[C@@H](O)C[C@]2(C)[C@@]1(O)C(=O)CO` (some centres not stated), the call in assay [1], in assay [6], in assay [7], in assay [10] and in [13] was inactive. Also, the Potency entry in assay [2], in assay [3], in [19], in assay [15], in [5] and in assay [18] was “inactive” in each case. Further, the Potency entry in assay [11] and in assay [14] was “inactive” throughout.

Consider `Nc1ccc2c3c(cccc13)C(=O)NC2=O`, for which the compound was classed as inactive in [1], in assay [7], in assay [10] and in [13]. In addition, the Potency result in assay [2], in [3], in assay [4], in assay [5], in assay [8] and in assay [9] was “inactive” in each case. In addition, the Potency entry in assay [18] and in assay [14] was “inactive” throughout.

In the case of `O[Si](CCCN1CCCCC1)(c1ccc(F)cc1)C1CCCCC1` (configuration not stated), the compound was called inactive in [1], in assay [6], in assay [16], in assay [7] and in assay [13]. Besides, the Potency result in [2], in assay [4], in [15], in assay [5], in assay [17] and in assay [18] was “inactive” in each case. The Potency entry in [11], in assay [14] and in assay [12] was “inactive” each time. The Potency in assay [8] and in assay [9] was 0.117 µM (active) throughout.

For `O=c1[nH]c(=S)[nH]c(-c2ccccc2)c1Cc1c(O)ccc2ccccc12`, the compound was classed as inactive in assay [1] and in assay [6]. The Potency entry in assay [2], in assay [19], in assay [15], in assay [17], in assay [18] and in assay [11] was “inactive” in each case. Besides, in assay [14], the Potency result was “inactive”. Besides, in [12], the Potency was 44.7 µM (active).

Regarding `CCn1c(=O)[nH]c2cc(Cl)c(Cl)cc21`, the compound was classed as inactive in assay [1], in assay [6], in assay [7], in assay [10] and in [13]. Also, the Potency entry in [2], in assay [19], in assay [4], in assay [15], in assay [5] and in assay [8] was “inactive” each time. Moreover, the Potency entry in [9], in assay [18], in [14] and in assay [12] was “inactive” in each case.
